Screens (PubChem)
An excerpt weighted towards active compounds, which were near 21% of everything screened.
Pf growth 48h: inhibits P. falciparum growth in the first generation, 48 h; P. falciparum luciferase growth in erythrocytes, 48 h; 5.9% of 310,000 active; Potency, µM (titrated, usually from 28.7 µM), for inactives: at the top dose activity change, negative = inhibition, actives largely listed as inhibitors; AID 504832; also: potency is read from the fitted curve at half-maximal effect; % is scaled to controls: 0 for no effect and ±100 for the full control effect
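In quantitative HTS format, infected erythrocytes bearing luciferase-reporter parasites were treated for a single generation at 37 C. Luminescence after adding detection reagent served as the growth measure.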
NS1 function inh: influenza NS1 inhibition; 0.4% of 270,000 active; AID 2326; Potency, µM (titrated, usually from 46.1 µM), inactives show at the highest dose activity, positive = more growth; calls by dose curve; also: potency is read from the fitted curve at half-maximal effect; actives are rising curves; nearly all actives have a fitted effect of over 50% in size
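Growth recovery, yeast-based: influenza A NS1 expressed in S. cerevisiae causes slow growth, and suppressors are detected by OD600. The parent strain without NS1 is used as positive control.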
Shiga toxin inh: blocks Shiga toxin action in Vero cells; inhibition, % at 38.7 µM; 9.2% of 290,000 active; Vero cells, Shiga toxin protein synthesis inhibition reporter; in the data active = inhibition mostly above about 28%, no sharp cut-off; inactive = mostly below about 43%; also: 0% is about no effect
Cycloheximide cs: affects cycloheximide protein synthesis inhibition readout, counter-screen. cell reporter, cycloheximide protein synthesis inhibition counterscreen. max response, %. AID 2314. 12% of 300,000 active; in the data active = max response mostly above about 13%, no sharp cut-off; inactive = mostly below about 14%; also: read at 38.3 µM for the half of the compounds with a filed dose; 0% is about no effect
Pf growth 96h: P. falciparum growth inhibition at 96 hour, primary screen for plastid delayed-death inhibitors | 6.9% of 320,000 active | Potency, µM (doses to about 28.7 µM), without a hit: at the highest dose activity change, negative = inhibition, hits mostly inhibitors | P. falciparum luciferase reporter growth, 96 h; also: potency is read from the fitted curve at half-maximal effect; % is scaled to controls: 0 for no effect and ±100 for the full control effect
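Infected RBCs, 2% Hct / 0.05% parasitemia final; luciferase-reporter P. falciparum; cpd 96 h, 37 C, 5% CO2; luciferase detection reagent; luminescence.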
Giardia FBPA inh: Giardia lamblia aldolase inhibition. A8B2U2. purified Giardia FBPA. Potency, µM (highest dose often 59.6 µM), without a hit: top-dose activity, negative = inhibition, most hits filed as inhibitors. 0.71% of 290,000 active; also: potency is read from the fitted curve at half-maximal effect; % is scaled to controls: 0 for no effect and ±100 for the full control effect; nearly all actives have a fitted effect of over 55% in size
Target sequence (A8B2U2 whole entry, looked up): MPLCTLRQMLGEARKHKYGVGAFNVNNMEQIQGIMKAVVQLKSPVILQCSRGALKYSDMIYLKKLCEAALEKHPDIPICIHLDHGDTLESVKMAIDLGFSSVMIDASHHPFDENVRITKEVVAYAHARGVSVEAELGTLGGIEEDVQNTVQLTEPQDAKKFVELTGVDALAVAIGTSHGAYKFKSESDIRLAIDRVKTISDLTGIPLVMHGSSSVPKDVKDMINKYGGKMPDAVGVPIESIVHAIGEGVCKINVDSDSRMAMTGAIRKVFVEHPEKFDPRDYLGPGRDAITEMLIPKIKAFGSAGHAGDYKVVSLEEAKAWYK
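40 nM FBPA preincubated 10 min at RT with compound (up to 57.5 uM final), then substrate plus GAPDH/TPI/NAD/arsenate coupling and diaphorase/resazurin added. Fluorescence read after 20 min at RT, 525/598 nm.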
* = called active by the depositor; ? = inconclusive; nt = not tested or not shown; [ ] = another dose, or the depositor's remark. Unless noted, calls follow the shape of the dose curve; as a rule, active = well fitted curve in the direction sought with a large enough effect; inconclusive = small, poorly fitted or top-dose-only effect, or another doubt; inactive = no such curve, though single readings can be large; an effect the other way counts as inactive or inconclusive.

SMILES	Pf growth 48h	NS1 function inh	Shiga toxin inh	Cycloheximide cs	Pf growth 96h	Giardia FBPA inh
Cc1cccc(/C=N/NC(=O)c2cc3c(s2)-c2ccccc2CC3)c1	?	2.0%	22.9	10.9	16.2%	-5.4%
Cc1cccc(OCC(=O)Nc2ccc3nc(C)sc3c2)c1	0.0%	-45.9%	62.9*	9.8	-2.5%	-6.5%
CC1CCC(C(C)C)C(OCC(O)CN2CCCC(C)C2)C1 (stereo not given)	?	nt	12.2	0.9	13.1µM*	-0.8%
CC(C)=CCC/C(C)=C/CO/N=C1/[C@H]2O[C@@H]2[C@@H](O)[C@H]2[C@H]1CCn1c(=O)n(C)c(=O)n12	nt	nt	nt	nt	nt	0.8%[12.9 µM]
COc1ccc(-c2cc(C(=O)Nc3ccccc3O)c3ccccc3n2)cc1OC	?	15.7%	9.6	11.5	60.5%	-6.5%
O=S(=O)(Nc1ccc(O)cc1)c1cccc2cccnc12	nt	?	7.6	3.2	6.6%	-4.0%
CCOc1ccccc1NC(=O)CN(c1ccc(Cl)cc1)S(C)(=O)=O	-17.3%	22.6%	-7.6	-3.0	?	-8.8%
CCOC(=O)OCC1OC(c2ccccc2)C=CC1Oc1ccc2oc(=O)cc(C)c2c1 (stereo not given)	nt	nt	nt	nt	nt	4.1%[12.9 µM]
CCCn1ncc(CN2CCC(C(=O)Nc3cccc(-c4cccc(F)c4)c3)CC2)c1C	7.38µM*	4.9%	-10.4	-5.2	?	3.4%
OC[C@H]1O[C@@H]2O[C@H]3[C@H](O)[C@@H](O)[C@@H](O[C@H]4[C@H](O)[C@@H](O)[C@@H](O[C@H]5[C@H](O)[C@@H](O)[C@@H](O[C@H]6[C@H](O)[C@@H](O)[C@@H](O[C@H]7[C@H](O)[C@@H](O)[C@@H](O[C@H]8[C@H](O)[C@@H](O)[C@@H](O[C@H]1[C@H](O)[C@H]2O)O[C@@H]8CO)O[C@@H]7CO)O[C@@H]6CO)O[C@@H]5CO)O[C@@H]4CO)O[C@@H]3CO	0.9%	nt	nt	nt	2.2%	nt
CC(=O)OCC12COC3c4ccccc4OC(C)(CC1C)C3C2C (stereo not given)	?	nt	-13.2	-13.4	?	1.2%
O=C(NCc1ccncc1)C12CC3CC(CC(Cl)(C3)C1)C2	-6.2%	4.9%	-7.1	-7.4	4.1%	nt
Cc1ncc(/C=C2\C(=O)Nc3ccccc32)[nH]1	22.6%	7.9%	40.2*	26.2*	?	-4.3%
CC(C)C[C@H](NC(=O)N1CCn2c1nc1ccccc12)C(=O)N[C@@H](C(=O)O)c1ccccc1	35.9%	11.1%	0.8	-2.6	8.4%	-7.1%
Cc1cc(CNC(=O)c2cccc(OC3CCN(S(=O)(=O)N(C)C)CC3)c2)on1	-6.4%	-6.7%	128.1*	63.6*	?	nt
CCN1C(=O)N[C@H](c2ccccc2)C(C(C)=O)=C1C	nt	nt	nt	nt	nt	2.4%[12.9 µM]
COc1ccc(OC)c(NC(=O)CSc2nc(=O)n(CCN3CCOCC3)c3c2CCCC3)c1	-9.1%	nt	nt	nt	?	nt
CCN(CC)C(=O)CN(c1cc2c(cc1OC)oc1ccccc12)S(=O)(=O)c1ccccc1	9.28µM*	10.5%	43.0	-2.1	10.4µM*	-0.7%
CCOC(=O)c1cc(-c2ccc(OC)cc2)nn1-c1ccc(C(=O)O)cc1	-12.6%	0.2%	-10.2	-2.6	-3.4%	7.0%
C#CCOc1ccc2ccccc2c1/C=C(/C#N)c1ccc(C(=O)O)cc1	?	-10.3%	nt	3.3	-5.0%	16.7%
COc1ccc(/C=C(/C#N)C(=O)Nc2cc(C)ccc2C)cc1C(=O)O	2.2%	14.9%	-8.9	-1.5	-19.1%	2.7%
CCOC(=O)n1ccn(C)c1=S	11.5%[12.8 µM]	nt	nt	nt	-9.7%[12.8 µM]	-0.2%
Cc1cc(/C=C2/NC(=O)N(Cc3ccccc3F)C2=O)c(C)n1C(C)C	?	-4.3%	27.7	5.3	10.4µM*	-14.4%
Cc1cc(NC(=O)Cn2nnc3sc4c(c3c2=O)CCC(C(C)(C)C)C4)no1 (stereo not given)	10.4µM*	-35.4%	-6.6	-2.9	4.0%	-4.3%
CN1c2ccccc2C(C)(C)C12CC(CCl)=NO2 (stereo not given)	0.1%	1.2%	14.6	-3.0	7.5%	3.9%
SMILES	Pf growth 48h	NS1 function inh	Shiga toxin inh	Cycloheximide cs	Pf growth 96h	Giardia FBPA inh
COc1ccc(-n2cc(CNCCc3nc(C)cc(C)n3)c(-c3ccccc3Cl)n2)cc1	11.7µM*	-0.3%	8.2	3.8	?	-17.7%
CCN(C1CCS(=O)(=O)C1)S(=O)(=O)c1ccc(Cl)s1 (stereo not given)	-13.2%	nt	nt	nt	36.5%	nt
O=C(Nc1ccc2nc(-c3ccc(Br)o3)[nH]c2c1)c1ccco1	?	-119.0%	74.0*	23.5*	nt	-19.4%
CCCCn1cnc2cc(NCc3ccncc3)ccc21	-0.5%	-6.3%	0.8	7.1	160.5%	-6.1%
COc1cnc(-c2ccccn2)nc1Sc1ccc(Cl)cc1	2.33µM*	6.0%	-13.3	-1.8	1.65µM*	4.4%
CC(=O)c1ccc(NC(=O)C(C)Oc2ccc(N(C)S(=O)(=O)c3ccc(C)cc3)cc2)cc1 (stereo not given)	14.7µM*	nt	nt	nt	13.1µM*	nt
